# Assay results from PubChem BioAssay.
# “And” between values parts separate entries of the source, which are not always exact repeats. Equal entries are not always repeated. The source made the active and inactive calls. How the calls were made is not given here.
# Test system: Aerobactin synthetase IucA (Klebsiella pneumoniae hvKP1)
# Experiment: IucA enzyme inhibition, primary screen, biochemical, Spectrum library (AID 1346200);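 further: 100% = wells without compound and 0% = wells lacking enzyme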
# Conditions: malachite green pyrophosphate, A620, at 8 µM, active compounds read low
row,Compound,activity remaining
1,CCCc1nn(C)c2c(=O)[nH]c(-c3cc(S(=O)(=O)N4CCN(C)CC4)ccc3OCC)nc12,97% (inactive)
2,C=CC(C1=CC(=O)C(OC)=CC1=O)c1ccc(OC)cc1 (stereo not given),109% (inactive)
3,C[C@]12C=CC(=O)C=C1CCC1C2[C@@H](O)C[C@@]2(C)C1CC[C@]2(O)C(=O)COP(=O)(O)O (stereo not given in full),117% (inactive)
4,CC1(C)C(=O)[C@@H]2C[C@@]3(O)C4=CC(=O)O[C@@H](c5ccoc5)[C@]4(C)CCC3C(C)(C2=O)[C@H]1CC(=O)O (stereo not given in full),98.2% (inactive)
5,CC1(C)S[C@@H]2[C@H](NC(=O)[C@H](NC(=O)N3CCNC3=O)c3ccccc3)C(=O)N2C1C(=O)O (stereo not given in full),95.7% (inactive)
6,C[C@]12CCC3c4ccc(O)cc4CCC3C1CC[C@@H]2O (stereo not given in full),125% (inactive)
7,CC(C)=CCc1c2c(c(O)c3c(=O)c(O)c(-c4ccccc4)oc13)C=CC(C)(C)O2,110% (inactive)
8,CC1(C)CC[C@@]2(C(=O)O)C(C1)C1=CCC3[C@@]4(C)CC[C@H](O)C(C)(C)C4CC[C@@]3(C)[C@]1(C)C[C@@H]2O (stereo not given in full),99.8% (inactive)
9,CC(=O)O[C@@H]1CC[C@@]2(C)C(CC[C@]3(C)C2CC=C2C4CC(C)(C)CC[C@]4(C(=O)O)CC[C@]23C)C1(C)C (stereo not given in full),96.2% (inactive)
10,C[C@H]1CC2C([C@@H](O)C[C@@]3(C)C2CC[C@]3(O)C(=O)COC(=O)CCC(=O)O)[C@@]2(C)C=CC(=O)C=C12 (stereo not given in full),91.3% (inactive)
11,CC(=O)CC(c1ccccc1)c1c(O)c2ccccc2oc1=O (stereo not given),118% (inactive)
12,CC(=O)O[C@]1(C(C)=O)CCC2C3C=C(Cl)C4=CC(=O)[C@@H]5C[C@@H]5[C@]4(C)C3CC[C@@]21C (stereo not given in full),101% (inactive)
13,COc1ccc(/C=C/C(=O)O)cc1OC,110% (inactive) and 92.7% (inactive)
14,OC[C@@H](O)[C@@H](O[C@@H]1O[C@H](CO)[C@@H](O)[C@H](O)[C@H]1O)[C@H](O)[C@@H](O)CO,96.4% (inactive)
15,Cc1ccccc1OCC(O)CO (stereo not given),95.2% (inactive)
16,Cc1c(C)c2c(c(C)c1O)CCC(C)(COc1ccc(CC3SC(=O)NC3=O)cc1)O2 (stereo not given),117% (inactive)
17,CC(C)=CCc1c2c(c3occ(-c4ccc(O)cc4)c(=O)c3c1O)C=CC(C)(C)O2,99.3% (inactive)
18,CC(C)(O)CC[C@@H](O)[C@](C)(O)C1CC[C@@]2(O)C3=CC(=O)C4C[C@@H](O)[C@@H](O)C[C@]4(C)C3CC[C@]12C (stereo not given in full),102% (inactive)
19,CCCCCCCC/C=C/CCCCCCCCOP(=O)([O-])OCC[N+](C)(C)C,96.1% (inactive)
20,CCOC(=O)[C@H](CCc1ccccc1)N[C@@H](C)C(=O)N1CCC[C@H]1C(=O)O,113% (inactive)

row,Compound,activity remaining
1,NC(CSCSCC(N)C(=O)O)C(=O)O (stereo not given),95.5% (inactive)
2,CO[C@]12C[C@@H](COC(=O)c3cncc(Br)c3)CN(C)[C@@H]1Cc1cn(C)c3cccc2c13,108% (inactive)
3,C=C1C(=O)O[C@@H]2C[C@@]3(C)CCC[C@H](C)C3=C[C@H]12,97.8% (inactive)
4,CC(C)=CCC/C(C)=C/CC/C(C)=C/CC/C(C)=C/CC/C(C)=C/CC/C(C)=C/CC/C(C)=C/CC/C(C)=C/CC/C(C)=C/CO,105% (inactive)
5,CN1CCC(=C2c3ccccc3Sc3ccccc32)CC1,119% (inactive)
6,CC[C@]1(O)CC2CN(CCc3c([nH]c4ccccc34)[C@@](C(=O)OC)(c3cc4c(cc3OC)N(C=O)[C@H]3[C@@](O)(C(=O)OC)[C@H](OC(C)=O)[C@]5(CC)C=CCN6CC[C@]43[C@@H]65)C2)C1 (stereo not given in full),82.4% (inactive)
7,O=C1CN(/N=C/c2ccc([N+](=O)[O-])o2)C(=O)N1,78.3% (inactive)
8,CCCCOc1ccc(CC(=O)NO)cc1,80.8% (inactive)
9,Nc1ncnc2c1ncn2C1C[C@H](O)[C@@H](CO)O1 (stereo not given in full),125% (inactive)
10,O=C1O[C@@H](CO)[C@H](O)[C@@H](O)[C@@H]1O,113% (inactive)
11,O=c1[nH]cnc2nc[nH]c12,89.8% (inactive)
12,COc1ccc(-c2cc(=O)c3ccccc3o2)cc1OC,109% (inactive)
13,CC(=O)O[C@H]1C(=O)[C@@]2(C)C([C@H](OC(=O)c3ccccc3)[C@]3(O)C[C@H](OC(=O)[C@H](O)[C@@H](NC(=O)c4ccccc4)c4ccccc4)C(C)=C1C3(C)C)[C@]1(OC(C)=O)CO[C@@H]1C[C@@H]2O (stereo not given in full),90.9% (inactive)
14,Cc1cc(O)c(C)c(O)c1C(=O)O,121% (inactive)
15,COc1ccc(-c2c(O)c3c(OC)c4c(cc3oc2=O)OC(C)(C)CC4)cc1,99.1% (inactive)
16,CC(NCCC(c1ccccc1)c1ccccc1)c1ccccc1 (stereo not given),104% (inactive)
17,CN(C)CCOC(c1ccc(Cl)cc1)c1ccccn1 (stereo not given),115% (inactive)
18,CC1(C)S[C@@H]2[C@H](NC(=O)Cc3ccccc3)C(=O)N2[C@H]1C(=O)O,111% (inactive)
19,C[C@H]1CC[C@@H](C(C)(C)O)CC2=C1CC[C@@H]2C,102% (inactive)
20,O=C(O)CC(O)(CC(=O)O)C(=O)O,123% (inactive)
